In the library only some 4.8% were active in any assay of this set; here they are far more common.
tim10-1 inh: growth inhibitors of tim10-1 mutant yeast, primary screen, luminescence, uHTS; inhibition, % at 20 µM; 330,000 compounds, 2.2% hits; S. cerevisiae tim10-1 ts strain growth, BacTiter-Glo, 24 h;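 active = inhibition of at least 40%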;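 note: mutant grown at 25 °C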
SKKanGAS inh: S. pyogenes SKKanGAS growth inhibitors in kanamycin, primary screen, streptokinase expression inhibitor project, SKKanGAS strain, BacTiter-Glo luminescence; AID 1662, 2009; inhibition, % at 7.5 µM; 6 h; 300,000 compounds, 1.3% hits;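 active = mean replicate score, as percent of positive control median, at least 50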;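 note: strain carries kanamycin resistance gene driven by streptokinase promoter and grows in 40 µg/ml kanamycin; loss of luminescence reflects streptokinase promoter inhibition or plain growth inhibition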
tim23-1 inh: growth inhibitors of tim23-1 mutant yeast, primary screen, luminescence, uHTS; S. cerevisiae tim23-1 growth, BacTiter-Glo luminescence, 24 h; 330,000 compounds, 1.3% hits; AID 463212, 2010; inhibition, % at 20 µM;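 active = growth inhibition of the mutant yeast at or above 50%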;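 note: temperature-sensitive mutant grown at 25 °C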
PfHsp90 set2: growth inhibition of PfHsp90-expressing yeast, primary screen, antimalarial PfHsp90 inhibitor project, S. cerevisiae, BacTiter-Glo luminescence, single point, set 2; inhibition, % at 9.4 µM; 310,000 compounds, 0.32% hits; AID 504621, 2011; BacTiter-Glo ATP, 48 h; yeast lacking PDR1 and PDR3 efflux regulators;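 active = every replicate shows inhibition above about 80%, whatever the replicate mean, limit read from the data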
TIM10 inh: growth inhibitors of isogenic TIM10 control yeast, primary screen, counter-screen for tim10-1 yeast inhibitor project, luminescence, uHTS. S. cerevisiae TIM10 strain growth, BacTiter-Glo luminescence, 24 h. inhibition, % at 10 µM. 330,000 compounds, 1.4% hits. AID 463195, 2010;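 active = inhibition of 40% or more at the single tested concentration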;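 note: wild-type TIM10 isogenic control strain grown at permissive 25 °C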
NALP1 yeast inh: NALP1 inflammasome inhibitors in reconstituted yeast, colorimetric, S. cerevisiae, triplicate retest; 280,000 compounds, 0.61% hits; S. cerevisiae NALP1/ASC/caspase-1 growth, X-gal OD620, 72 h; inhibition, % at 10 µM; in the data active = inhibition mostly above about 24%, no sharp cut-off; inactive = mostly below about 32%
tim10-1 conf: growth inhibitors of tim10-1 mutant yeast, confirmation, single concentration, luminescence, S. cerevisiae; shares compounds with tim10-1 inh; S. cerevisiae tim10-1 ts strain growth, BacTiter-Glo, 24 h; inhibition, % at 20 µM; 7,400 compounds, 56% hits;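 active = inhibition of yeast growth at or above a set limit in either of two repeat tests at 20 µM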;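 note: tim10-1 mutant grown at permissive 25 °C to find synthetic lethal compounds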
Hits are given with their value; – = inactive; ? = inconclusive; · = no result shown.

SMILES	tim10-1 inh	SKKanGAS inh	tim23-1 inh	PfHsp90 set2	TIM10 inh	NALP1 yeast inh	tim10-1 conf
CN(C)NC(=O)C(NC(=O)c1ccccc1)C12CC3CC(CC(C3)C1)C2 (stereo not given)	–	–	–	–	–	–	·
COc1ccc(-c2nnc3sc(-c4ccccn4)nn23)cc1	44	–	–	·	–	–	–
COc1cc(OC)cc(C(=O)N2CCN(Cc3ccccc3[N+](=O)[O-])CC2)c1	–	–	–	–	–	–	·
COc1ccc(C(=S)N2CCCCCC2)cc1	40	–	–	·	–	–	–
CC1CCN(C2=C(NS(=O)(=O)c3ccc(Cl)cc3)C(=O)c3ccccc3C2=O)CC1	40	–	–	–	–	–	–
CC(=O)O[C@]1(C(C)=O)CC[C@H]2[C@@H]3C=CC4=CC(=O)C=C[C@]4(C)[C@H]3CC[C@@]21C	40	–	–	–	–	–	–
O=C(Nc1cccnc1)c1cn(-c2ccccc2)nc1-c1cccs1	43	–	–	–	–	–	43
O=C(NCc1ccc(Cl)cc1)c1ccc(OCC2CCCO2)cc1 (stereo not given)	–	–	–	–	–	–	·
COc1ccc(Nc2nc(S(=O)(=O)c3ccc(C)cc3)c(Cl)s2)cc1	42	–	–	–	–	–	–
CCOC(=O)C1=NNC(C(=O)c2ccc(Cl)cc2)C1c1ccc(OC)cc1 (stereo not given)	–	–	–	–	–	–	·
O=S(=O)(Nc1cccc2cccnc12)c1ccccc1	–	?	–	–	–	–	·
C/C(=N\Nc1nc(N2CCCCCC2)nc(N2CCCCCC2)n1)c1ccccc1	40	59	–	–	–	–	–
COc1ccc(C(=O)NCCc2nnc3ccc(SCC(=O)Nc4ccccc4F)nn23)cc1	–	–	–	–	–	–	·
CC(=O)OC1CCC2(C)C(CCC3C2CC(OC(C)=O)C2(C)C3C[C@@H]3O[C@]4(CC[C@@H](C)CO4)[C@@H](C)C32)C1 (stereo not given in full)	–	–	–	·	–	·	·
CC1CCN(C(=O)CSc2nc(C3CC3)nc3ccccc23)CC1	–	–	–	–	–	–	·
Cc1ccc(-c2cc(N)n3nc(-c4ccc(C)cc4)cc3n2)cc1	–	–	–	·	–	–	·
CC(=O)NC(c1ccco1)c1cc(F)c2cccnc2c1O (stereo not given)	–	·	–	–	–	·	·
Cc1ccc(C(=O)Nc2sc3c(c2C(=O)O)CCCCC3)o1	41	–	–	–	–	–	35
CC1CCN(CC(=O)Nc2ccccc2C(=O)c2ccccc2)CC1	–	–	–	–	–	–	·
CCOC(=O)c1ccc(NC(=O)CC2COc3ccccc3O2)cc1 (stereo not given)	40.6	–	–	–	–	–	–
COc1ccccc1NC(=O)C(C)N(C)Cc1ccc(Cl)s1 (stereo not given)	–	–	–	–	–	–	·
CCOC(=O)/C=C1\SCC(=O)N1CC(=O)Nc1cc(S(=O)(=O)N(C)C)ccc1C	–	·	–	–	–	·	·
CCCCn1c(N)c(N(CCOC)C(=O)c2cc(-c3ccc(OC)c(OC)c3)nc3ccccc23)c(=O)[nH]c1=O	–	–	–	–	–	·	·
CC(=O)Nc1ccc(C(=O)N/C(=C\c2ccccc2)C(=O)Nc2cccc(C(=O)O)c2)cc1	–	–	–	–	–	–	·
O=C(CSc1nnc(-c2ccc(F)cc2)o1)Nc1ccccc1N1CCOCC1	40.0	–	–	–	–	·	–
SMILES	tim10-1 inh	SKKanGAS inh	tim23-1 inh	PfHsp90 set2	TIM10 inh	NALP1 yeast inh	tim10-1 conf
COc1ccc(Cn2c(/C=C/c3ccccc3)nc3ccccc32)cc1	46	–	–	·	–	–	–
Cc1ccc(S(=O)(=O)N2CCc3ccccc3C2)cc1	–	–	–	–	–	–	·
CCOc1ccccc1NC(=O)/C=C/C(N)=O	40.4	–	–	–	–	54.1	33.5
C/C(CC(=O)Nc1cccc(Cl)c1Cl)=N\NC(=O)c1ccccc1Br	–	–	–	–	–	–	·
O=C1c2cccc3cccc(c23)C(=O)N1CCN1CCN(CC(O)COc2ccc3ccccc3c2)CC1 (stereo not given)	70.8	–	–	–	–	–	61.8
CC1(c2ccc(OC(F)F)cc2)NC(=O)N(/N=C/c2c(O)ccc3ccccc23)C1=O (stereo not given)	42	–	–	–	–	–	–
Nc1cc2c(cc1C(=O)c1ccc(Cl)cc1)OCCO2	41	–	–	–	–	–	33
COc1ccc(C2(C(=O)N3CCC(n4nc(-c5ccccc5)oc4=O)CC3)CC2)cc1	41.3	–	–	–	–	–	–
COc1cccc(CNC(=O)CSc2ccc(-c3ccco3)nn2)c1	–	–	–	·	–	–	·
CCOC(=O)C1CSc2[nH]c(=O)sc2C1c1ccccc1 (stereo not given)	–	–	–	–	–	–	–
CCCCN(CC)c1nc(-c2ccncc2)nc2ccccc12	43	–	–	–	–	–	–
Cc1ccc(OCCn2nc3ccccc3n2)c(C)c1	–	–	–	·	–	·	·
O=C1NCCc2c1[nH]c1c(Cl)ccc(Cl)c21	42.5	–	–	–	–	–	35.8
CC(=C/c1ccccc1)/C=N/n1c(C)n[nH]c1=S	–	–	–	–	–	–	·
CC(C)(C)n1nnnc1C(c1cccs1)N1CCCc2ccccc21 (stereo not given)	43	–	–	–	–	–	38
Cc1cc(C)c2c(CN3CCCCC3)cc(=O)oc2c1	–	–	–	–	–	–	·
Cc1ccc(C(=O)O/N=C(\N)c2ccccn2)cc1	–	–	–	–	–	–	·
N#CCC(=O)c1ccccc1Oc1ccc(Cl)cc1	49.8	–	–	–	–	–	28.7
S=C1SCN(Cc2ccccc2)CN1Cc1ccccc1	–	–	–	–	–	–	·
COc1ccc(Br)cc1C(C[N+](=O)[O-])c1c(N)n(C)c(=O)n(C)c1=O (stereo not given)	–	–	–	–	–	·	·
Cc1c(C(=O)NC2CCCc3ccccc32)oc2ccccc12 (stereo not given)	45	–	–	–	–	–	38
Cc1cccc(N=Nc2cn[nH]c2-c2ccco2)c1	–	–	–	–	–	–	·
N/C(=N\OC(=O)CSc1ccccc1)c1cccc([N+](=O)[O-])c1	42.1	–	–	–	–	–	40.3
Cc1cccc(Nc2nnc(SCC3CCCCO3)s2)c1C (stereo not given)	48	–	–	–	–	–	33
Brc1ccc(-c2cn3nc4c(nc3n2)CCCC4)cc1	–	–	–	·	–	–	·
Cc1ccc(-n2c(=O)[nH]c3c(C(N)=O)nc(CC(C)C)nc32)cc1	–	–	–	–	–	–	·
Cc1cc(C)c(CSc2ncc(-c3ccc([N+](=O)[O-])cc3)[nH]2)c(C)c1	45	73	–	–	–	–	34
N/C(=N\OC(=O)Cc1ccccc1)c1ccc([N+](=O)[O-])cc1	–	–	–	–	–	–	·
